In PubChem BioAssay (NCI):
About 83,000 compounds went through this panel and 20% of them were active in at least one assay; those are over-represented in the sample as a whole.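 Method: cells in 96-well plates; compound added at one concentration; 48 h incubation; percent growth measured; values under 10 scored active.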 Unmarked numbers belong to inactive results. Active and inactive are the calls of the source.

test system: HL-60(TB) leukemia; test: NCI-60 one-dose screen, 48 h (100 = growth as untreated, 0 = no growth, -100 = all killed); conditions: 10 µM unless noted

| SMILES | growth |
| --- | --- |
| O=C(O)c1cn(C2CC2)c2cc(N3CCN(C(=O)Nc4nc(-c5ccccc5)cs4)CC3)c(F)cc2c1=O | 3.14% (active) |
| O=C(Nc1ncc(Cc2ccccc2)s1)c1ccc2c(c1)OCCO2 | -48.6% (active) |
| CCCCCCCCCCCCCCCCCCSC(=N)N | 46% |
| O=c1nc(-c2ccccc2)c2cc(-c3ccc(C(F)(F)F)nc3)ccc2[nH]1 | 94.5% |
| [2H]c1nc(Nc2ncc(F)c(-c3cc(F)c4nc(C)n(C(C)C)c4c3)n2)c([2H])c([2H])c1CN1CCN(CC)CC1 | 24.6% |
| COc1ccc(CN2C(=O)/C(=C\C(=O)c3ccc(OCCN4CCCC4)cc3)c3ccccc32)cc1 | 4.86% (active) |
| CCCCCCCCCCCCCCCCCC(=O)NCCNC(=O)CCCCCCCCCCCCCCCCC | 67.8% |
| COc1ccc(-c2nc(/C=N/Nc3cc(C)nc4ccc(Br)cc34)c(C)o2)cc1 | -51.5% (active) |
| CC(=O)N(CCCCCCN(C(C)=O)C(C)=O)C(C)=O | 108% [100 µM] |
| COc1cc(NCC(O)CN(CC(C)C)CC(C)C)c2nc(C)ccc2c1 (configuration not stated) | 81.2% |
| Cc1cc(NC(=O)c2ccc(C)c(Nc3nccc(-c4cccnc4)n3)c2)cc(-n2cnc(C)c2)c1 | 22.8% |
| C=C(NC(=O)C(=C)NC(=O)c1csc(C2=NC3c4csc(n4)C4NC(=O)c5csc(n5)C(C(C)(O)C(C)O)NC(=O)C5CSC(=N5)C(=CC)NC(=O)C(C(C)O)NC(=O)c5csc(n5)C3(CC2)NC(=O)C(C)NC(=O)C(=C)NC(=O)C(C)NC(=O)C(C(C)CC)NC2C=Cc3c(C(C)O)cc(nc3C2O)C(=O)OC4C)n1)C(N)=O (configuration not stated) | 3.83% (active) |
| Cc1cc2nc(-c3c(N)ncc(C#N)c3-c3ccc(Cl)cc3)[nH]c2cc1C | 89.5% |
| C=C1C(=O)O[C@H]2[C@H]1CC/C(C(=O)Nc1ccc(OC)c(C(N)=O)c1O)=C\CC[C@@]1(C)O[C@@H]21 | 0.316% (active) |
| NN1CCOC(c2ccccc2)C1 (configuration not stated) | -22.4% (active) |
| O=C1c2ccccc2Cc2cccc(Cl)c21 | 39.5% |
| COc1cc(-c2nc(-c3nc4cc(C(=O)c5ccccc5)ccc4[nH]3)cc3c2[nH]c2ccccc23)cc(OC)c1OC | 89.7% |
| O=[N+]([O-])c1cc2c(cc1Br)-c1ccccc1C2 | 104% |
| COc1cc(C(=O)/C=C/c2cccnc2Nc2ccccc2)cc(OC)c1OC | -31.2% (active) |

| SMILES | growth |
| --- | --- |
| O=C1c2cc3c(cc2-c2c1c1ccc(Cl)cc1c(=O)n2CCCN1CCOCC1)OCO3 | 16.7% |
| CCCCCCCCCCCCCCCCCC1=NCCCN1CCO | 106% |
| CC(NCCC(c1ccccc1)c1ccccc1)c1ccccc1 (configuration not stated) | 14.6% |
| CC1=CC(=O)C(C(C)=Nc2ccccc2Cl)C(=O)O1 (configuration not stated) | 101% |
| N/C(=N\O)c1ncc(-c2ccc(C(F)(F)F)cc2)c(NC2CCCCCC2)n1 | -58.8% [100 µM] (active) |
| COc1ccn2c(C(C)=O)cc(C(=O)c3ccc4c(c3)Sc3ccccc3N4)c2c1 | -9.97% (active) |
| O=c1c2ccccc2sc2c(NCCCNCCO)nc3ccccc3c12 | 7.81% (active) |
| c1ccc2nc(Cn3c[n+](Cc4ccc5ccccc5n4)c4ccccc43)ccc2c1 | -40.1% (active) |
| CN(C)c1nc(-c2ccco2)n2nc(-c3ccco3)cc2n1 | 97.3% |
| O=S(=O)(NCCNc1nccc(-c2c(-c3cccc(O)c3)nc3occn23)n1)c1ccc(C(F)(F)F)cc1 | 79.1% |
| COc1cc(/C=C/C(=O)c2ccc(Nc3ncnc4ccccc34)cc2)cc(OC)c1 | 55.5% |
| COc1ccc(Nc2ncccc2C(=O)NCc2cn(Cc3cc(OC)cc(OC)c3)nn2)cc1 | 91.6% |
| Cn1ccnc1C(=O)/C=C/c1ccc(C(=O)Nc2c(F)c(F)c(F)c(F)c2F)cc1 | -22.4% (active) |
| COc1cc(Cn2ccc3c2-c2oncc2CC3)cc(OC)c1 | 16.6% |
| O=C(COc1cc(O)c2c(=O)cc(-c3ccccc3)oc2c1)Nc1ccccc1C(F)(F)F | 55% |
| CN1C/C=C\CCOc2cccc(c2)-c2ccnc(n2)Nc2cccc(c2)C1 | -51.9% (active) |
| C#CCOc1ccc2nc(CCl)c(Cl)c(Nc3cccc(C(F)(F)F)c3)c2c1 | 56.1% |
| CC[C@@H]1C(=O)N(C)c2cnc(Nc3ccc(C(=O)NC4CCC(N5CCN(CC6CC6)CC5)CC4)cc3OC)nc2N1C(C)C (some centres not stated) | -48.5% (active) |
